PubChem BioAssay AID1159580 (chemical genetic matrix, 2015)
Several values for one entry are separate records, joined by “and”; a condition that tells them apart may be missing. Identical values can stand only once. Among all 5,500 compounds or so, about 2,000 (36%) were called active. Inconclusive results (about 18%) are left out. Rule as the data show it: active = normalized growth mostly below about 0.91 (no sharp cut-off); inconclusive = no clear call, values can overlap the other calls; inactive = mostly above about 0.92. The list shows a part of the results.

Assay: chemical genetic growth profiling, strain panel (AID 1159580);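 also: tested at 20 µM; growth read once vehicle control cultures reached saturation at 30 °C; 1 = growth at the plate median or of vehicle wells; lower values mean less growth of the strain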
Conditions: S. cerevisiae deletion strains, growth OD
[1] = locus YDR150W, strain NUM1, hits give low values
[2] = locus YMR307W, strain GAS1, hits give low values

Measured: normalized growth

COc1ccc2c(c1O)-c1c(OC)c(OC)cc3c1[C@H](C2)N(C)CC3
inactive: locus YAL021C, strain ccr4, hits give low values 0.926 | locus YAL026C, strain drs2, hits give low values 0.985 | locus YAL030W, strain snc1, hits give low values 0.989 | locus YBL061C, strain skt5, hits give low values 0.99 | locus YBR009C, strain hhf1, hits give low values 1.01 | locus YBR021W, strain FUR4, hits give low values 1.02 | locus YBR023C, strain chs3, hits give low values 0.988 | locus YBR171W, strain sec66, hits give low values 0.976 | locus YBR229C, strain ROT2, hits give low values 1 | locus YBR231C, strain swc5, hits give low values 0.991 | locus YBR279W, strain paf1, hits give low values 0.978 | locus YCL011C, strain gbp2, hits give low values 0.979 | locus YCL016C, strain dcc1, hits give low values 0.983 | locus YCL029C, strain bik1, hits give low values 1.04 | locus YCL061C, strain MRC1, hits give low values 0.979 | locus YCL069W, strain vba3, hits give low values 0.981 | locus YCR088W, strain abp1, hits give low values 0.975 | locus YDL005C, strain med2, hits give low values 0.982 | locus YDL035C, strain GPR1, hits give low values 1.06 | locus YDL040C, strain nat1, hits give low values 0.982 | locus YDL074C, strain BRE1, hits give low values 1.1 | locus YDL101C, strain DUN1, hits give low values 1.02 | locus YDL185W, strain tfp1, hits give low values 1.03 | locus YDL192W, strain arf1, hits give low values 1.03 | locus YDR001C, strain nth1, hits give low values 0.982 | locus YDR069C, strain doa4, hits give low values 0.989 | locus YDR101C, strain arx1, hits give low values 1.03 | locus YDR137W, strain rgp1, hits give low values 0.983 | [1] 1.01 | locus YDR159W, strain sac3, hits give low values 1 | locus YDR162C, strain NBP2, hits give low values 1.01 | locus YDR195W, strain ref2 0.991 | locus YDR297W, strain sur2, hits give low values 0.974 | locus YDR318W, strain mcm21, hits give low values 1.01 | locus YDR334W, strain swr1, hits give low values 0.951 | locus YDR335W, strain msn5, hits give low values 0.977 | locus YDR388W, hits give low values 1.02 | locus YDR392W, strain spt3, hits give low values 0.931 | locus YDR502C, strain sam2, hits give low values 1.01 | locus YEL003W, strain gim4, hits give low values 0.982 | locus YEL037C, strain rad23, hits give low values 0.988 | locus YEL061C, strain CIN8 (second series), hits give low values 0.987 | locus YEL061C, strain CIN8, hits give low values 1.02 | locus YER015W, strain faa2, hits give low values 0.991 | locus YER016W, strain bim1, hits give low values 0.985 | locus YER110C, hits give low values 1.01 | locus YER111C, strain swi4, hits give low values 0.995 | locus YER155C, strain BEM2 (second series), hits give low values 1.01 | locus YER155C, strain BEM2, hits give low values 1 | locus YER167W, strain BCK2, hits give low values 1.02 | locus YFR010W, strain ubp6, hits give low values 0.987 | locus YGL078C, strain dbp3, hits give low values 1.02 | locus YGL086W, strain mad1, hits give low values 1.04 | locus YGL167C, strain pmr1, hits give low values 0.999 | locus YGL173C, strain kem1, hits give low values 0.975 | locus YGL227W, strain vid30, hits give low values 0.989 | locus YGL240W, strain doc1, hits give low values 0.996 | locus YGL248W, strain PDE1, hits give low values 1.01 | locus YGL253W, strain hxk2, hits give low values 1.01 | locus YGR135W, strain pre9, hits give low values 1 | locus YGR252W, strain gcn5, hits give low values 0.991 | locus YHR013C, strain ard1, hits give low values 0.95 | locus YHR027C, strain rpn1, hits give low values 0.988 | locus YHR030C, strain SLT2, hits give low values 1.02 and 0.976 | locus YHR079C, strain IRE1 (second series), hits give low values 1.01 | locus YHR079C, strain IRE1, hits give low values 0.993 | locus YHR094C, strain hxt1, hits give low values 1.01 | locus YHR129C, strain ARP1, hits give low values 1.03 | locus YHR142W, strain chs7, hits give low values 0.915 | locus YHR200W, strain rpn10, hits give low values 1.04 | locus YIL066C, strain RNR3, hits give low values 1.04 | locus YIL073C, strain SPO22, hits give low values 1.1 | locus YIL125W, strain kgd1, hits give low values 1.01 | locus YIR030C, strain dcg1, hits give low values 1.01 | locus YJL092W, strain hpr5, hits give low values 0.97 | locus YJL095W, strain BCK1 (second series), hits give low values 0.995 | locus YJL095W, strain BCK1, hits give low values 1.03 and 1.01 | locus YJL115W, strain asf1, hits give low values 0.957 | locus YJL129C, strain trk1, hits give low values 0.959 | locus YJL134W, strain LCB3, hits give low values 1.01 | locus YJL154C, strain vps35, hits give low values 0.982 | locus YJL164C, strain tpk1, hits give low values 0.972 | locus YJL166W, strain qcr8, hits give low values 0.987 | locus YJL168C, strain set2, hits give low values 1.03 | locus YJL187C, strain SWE1 (second series), hits give low values 1.03 | locus YJL187C, strain SWE1, hits give low values 0.994 | locus YJR043C, strain POL32, hits give low values 1.03 | locus YJR066W, strain TOR1, hits give low values 0.947 | locus YKL009W, strain mrt4, hits give low values 1.12 | locus YKL068W, hits give low values 1 | locus YKL085W, strain MDH1 (second series), hits give low values 1.01 | locus YKL085W, strain MDH1, hits give low values 1.01 | locus YKL160W, strain elf1, hits give low values 0.965 | locus YKR001C, strain vps1, hits give low values 1.03 | locus YKR026C, strain gcn3, hits give low values 0.981 | locus YKR091W, strain srl3, hits give low values 0.975 | locus YLL001W, strain dnm1, hits give low values 0.986 | locus YLL026W, hits give low values 0.989 | locus YLL041C, strain sdh2, hits give low values 0.975 | locus YLR027C, strain aat2, hits give low values 0.987 | locus YLR039C, strain RIC1, hits give low values 1.09 | locus YLR058C, strain SHM2, hits give low values 1.01 | locus YLR102C, strain apc9, hits give low values 1.02 | locus YLR113W, strain HOG1, hits give low values 1 | locus YLR221C, strain rsa3, hits give low values 0.981 | locus YLR258W, strain gsy2, hits give low values 0.999 | locus YLR262C, strain YPT6 (second series), hits give low values 0.972 | locus YLR262C, strain YPT6, hits give low values 1.1 | locus YLR268W, strain sec22, hits give low values 1.05 | locus YLR320W, strain mms22, hits give low values 1.01 | locus YLR330W, strain CHS5, hits give low values 1.02 | locus YLR342W, strain FKS1 (second series), hits give low values 1.06 | locus YLR342W, strain FKS1, hits give low values 0.986 | locus YLR357W, strain rsc2, hits give low values 1 | locus YLR370C, strain arc18, hits give low values 0.979 | locus YLR371W, strain rom2, hits give low values 1.03 | locus YLR384C, strain iki3, hits give low values 0.996 | locus YLR418C, strain cdc73, hits give low values 1.02 | locus YML016C, strain PPZ1, hits give low values 1.01 | locus YML032C, strain rad52, hits give low values 1.02 | locus YML120C, strain ndi1, hits give low values 0.966 | locus YML124C, strain tub3, hits give low values 1 | locus YMR058W, strain fet3, hits give low values 0.968 | locus YMR078C, strain ctf18, hits give low values 1.02 | locus YMR125W, strain sto1, hits give low values 0.99 | locus YMR129W, hits give low values 1.01 | locus YMR205C, strain PFK2, hits give low values 1.01 | locus YMR223W, strain ubp8, hits give low values 0.994 | locus YMR231W, strain pep5, hits give low values 0.987 | [2] 1.11 | locus YNL067W, strain RPL9B, hits give low values 1.01 | locus YNL071W, strain lat1, hits give low values 0.983 | locus YNL183C, strain NPR1, hits give low values 0.954 | locus YNL209W, strain ssb2, hits give low values 0.983 | locus YNL233W, strain BNI4, hits give low values 1.01 | locus YNL248C, strain rpa49, hits give low values 0.912 | locus YNL250W, strain rad50, hits give low values 1.01 | locus YNL271C, strain bni1, hits give low values 1.03 | locus YNL298W, strain CLA4, hits give low values 1.01 | locus YNL307C, strain MCK1, hits give low values 1.02 | locus YNL322C, strain KRE1 (second series), hits give low values 0.974 | locus YNL322C, strain KRE1, hits give low values 1.02 | locus YNR049C, strain mso1, hits give low values 0.987 | locus YNR052C, strain pop2, hits give low values 1.02 | locus YOL006C, strain TOP1, hits give low values 1.21 | locus YOL012C, strain htz1 1.07 | locus YOL147C, strain pex11, hits give low values 1.01 | locus YOR001W, strain rrp6, hits give low values 0.955 | locus YOR061W, strain CKA2, hits give low values 1.02 | locus YOR069W, strain VPS5, hits give low values 1.01 | locus YOR070C, strain gyp1, hits give low values 0.989 | locus YOR080W, strain dia2, hits give low values 0.999 | locus YOR083W, strain WHI5, hits give low values 0.943 | locus YOR106W, strain vam3, hits give low values 0.945 | locus YOR136W, strain idh2, hits give low values 1.02 | locus YOR144C, strain elg1, hits give low values 1.01 | locus YOR184W, strain ser1, hits give low values 1.06 | locus YOR231W, strain MKK1, hits give low values 1 | locus YOR265W, strain rbl2, hits give low values 0.984 | locus YOR270C, strain vph1, hits give low values 0.964 | locus YOR290C, strain snf2, hits give low values 0.99 | locus YOR316C, strain cot1, hits give low values 1.04 | locus YPL051W, strain arl3, hits give low values 0.973 | locus YPL078C, strain atp4, hits give low values 0.926 | locus YPL106C, strain sse1, hits give low values 0.972 | locus YPL240C, strain hsp82, hits give low values 0.976 | locus YPL241C, strain CIN2, hits give low values 1.01 | locus YPL256C, strain CLN2, hits give low values 0.973 | locus YPR119W, strain clb2, hits give low values 1 | locus YPR141C, strain kar3, hits give low values 1 | locus YPR163C, strain tif3, hits give low values 1.02 | locus YPR167C, strain met16, hits give low values 1.04 | strain wtn01, hits give low values 1.07

CCCN1CCO[C@@H]2c3cc(O)ccc3OC[C@H]21
inactive: locus YAL013W, strain DEP1, hits give low values 0.981 | locus YAL040C, strain CLN3, hits give low values 1.09 | locus YCL061C, strain MRC1 (second series), hits give low values 1 | [1] 0.999 | locus YDR363W, strain ESC2, hits give low values 1.03 | locus YER002W, strain NOP16, hits give low values 0.989 | locus YGR078C, strain PAC10, hits give low values 1.01 | locus YJR075W, strain HOC1, hits give low values 0.993 | [2] 0.981 | locus YNL153C, strain GIM3, hits give low values 0.97 | locus YNL175C, strain NOP13, hits give low values 1.02 | locus YNL197C, strain WHI3, hits give low values 1 | locus YNL224C, strain SQS1, hits give low values 0.993 | locus YOR083W, strain WHI5 (second series), hits give low values 1.02
